Results as given in paper PMC4336329 (PLoS ONE, 2015).
Screen size: about 310,000 compounds; about 14,000 (4.5%) showed an effect of 50% or more. Effects have a minus sign here. The list comes from a sample in which strong results are over-represented; it also holds similar structures and randomly drawn compounds.

Biological target: human ether-à-go-go-related gene (hERG) potassium channel (human, UniProt Q12809)
Assay: primary screen, population patch clamp on CHO cells stably expressing hERG; higher = less effect of the substance
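Further: peak tail current of the secondary pulse compared with the same well before compound.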

Chain of human ether-à-go-go-related gene (hERG) potassium channel (Q12809 whole entry, looked up): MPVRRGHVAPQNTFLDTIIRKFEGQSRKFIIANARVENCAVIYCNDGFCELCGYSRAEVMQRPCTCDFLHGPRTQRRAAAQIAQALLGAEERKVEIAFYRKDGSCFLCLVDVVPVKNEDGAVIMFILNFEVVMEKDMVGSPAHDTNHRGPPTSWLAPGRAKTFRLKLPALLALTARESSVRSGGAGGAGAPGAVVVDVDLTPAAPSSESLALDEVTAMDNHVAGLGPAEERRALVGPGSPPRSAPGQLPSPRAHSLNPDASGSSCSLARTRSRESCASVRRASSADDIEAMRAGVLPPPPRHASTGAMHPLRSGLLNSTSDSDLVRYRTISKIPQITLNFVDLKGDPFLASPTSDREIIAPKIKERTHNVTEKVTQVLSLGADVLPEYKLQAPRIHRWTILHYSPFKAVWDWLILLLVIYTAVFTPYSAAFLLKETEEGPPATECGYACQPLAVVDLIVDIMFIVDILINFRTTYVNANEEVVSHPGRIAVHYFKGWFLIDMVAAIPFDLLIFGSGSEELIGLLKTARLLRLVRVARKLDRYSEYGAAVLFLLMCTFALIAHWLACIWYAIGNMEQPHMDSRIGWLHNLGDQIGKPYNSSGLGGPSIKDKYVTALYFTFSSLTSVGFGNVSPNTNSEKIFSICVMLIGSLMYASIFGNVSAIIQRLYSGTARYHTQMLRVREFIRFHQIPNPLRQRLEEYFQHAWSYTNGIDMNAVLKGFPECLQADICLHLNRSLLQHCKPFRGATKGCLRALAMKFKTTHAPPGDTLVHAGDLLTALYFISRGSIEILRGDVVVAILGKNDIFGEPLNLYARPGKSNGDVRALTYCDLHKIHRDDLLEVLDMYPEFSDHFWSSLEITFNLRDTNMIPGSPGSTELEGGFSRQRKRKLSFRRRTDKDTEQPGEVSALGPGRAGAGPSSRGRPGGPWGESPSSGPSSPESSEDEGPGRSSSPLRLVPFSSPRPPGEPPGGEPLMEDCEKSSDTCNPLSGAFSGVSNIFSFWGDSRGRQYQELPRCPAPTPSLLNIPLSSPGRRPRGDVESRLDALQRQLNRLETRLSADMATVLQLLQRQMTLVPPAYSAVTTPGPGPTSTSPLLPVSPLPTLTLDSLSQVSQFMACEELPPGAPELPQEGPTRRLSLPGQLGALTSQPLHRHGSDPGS

Row | Structure (SMILES) | hERG current change (%, negative = inhibition) at 10uM
1 | Cc1ccc(C)c(CN2CCC(CNC(=O)Nc3ccc(Cl)cc3)CC2)c1 | -68.6%
2 | Cc1ccc(-c2noc(CSc3nnc(-c4ccccc4)n3C)n2)cc1 | -3.5%
3 | O=C(c1ccc(CN2CCc3ccccc3C2)cc1)N1CCN(c2ccccc2)CC1 | -46.3%
4 | Cc1cccc(C(=O)NC2CC3CCCC(C2)N3Cc2ccccc2)c1 (centres unmarked) | -40.9%
5 | O=C(NC1CCCc2c1cnn2-c1ccccc1F)c1ccccn1 (centres unmarked) | 5.09%
6 | O=C1NC(=O)N(c2ccccc2)C(=O)/C1=C/c1coc2ccc(O)cc2c1=O | -6.18%
7 | Clc1ccc(CN2CCCCCCC2)cc1 | -33.1%
8 | CCCC(=O)N/C(N)=N/c1nc(C)c2cc(C)ccc2n1 | -23.8%
9 | CCOc1ccccc1OCCOCCN1CCN(Cc2ccccc2)CC1.O=C(O)C(=O)O | -48.5%
10 | O=[N+]([O-])c1ccc(Sc2cc[n+]([O-])c3ccccc23)c([N+](=O)[O-])c1 | -65.3%
11 | Cc1cc(OCC(=O)OCC(=O)NC2CCCCC2C)ccc1Cl (centres unmarked) | 0.466%
12 | Cc1ccc(OC(C)C(=O)Nc2ccc3c(c2)n(C)c(=O)n3C)c(C)c1 (centres unmarked) | 11.7%
13 | CCn1c(-c2cc(OC)c(OC)c(OC)c2)n[nH]c1=S | 12.1%
14 | Cc1noc(C)c1C(=O)Nc1nc2ccc(S(C)(=O)=O)cc2s1 | 2.86%
15 | O=C(c1ccco1)N(CCC(c1ccccc1)c1ccco1)Cc1ccccc1 (centres unmarked) | -14.8%
16 | CCCCC(=O)Nc1cccc(NC(=S)NC(=O)C(C)C)c1 | 3.44%
17 | N=c1c2c(-c3ccccc3)c(-c3ccccc3)n(Cc3ccco3)c2ncn1CCO | -71%
18 | O=C(c1ccccc1)N(Cc1cccs1)C1CCS(=O)(=O)C1 (centres unmarked) | 12%
19 | CCn1c(=S)ccc2ccc(OC)cc21 | -0.453%
20 | COc1cc(Cl)c(S(=O)(=O)NCCCn2ccnc2)cc1Cl | 3.34%
21 | O=C(CCC(=O)N1CCN(Cc2ccc(F)cc2)CC1)Nc1nnc(C2CCCCC2)s1 | 6.92%
22 | O=C(NCCc1csc(-c2cccnc2)n1)c1cccs1 | -5.91%
23 | Cc1ccc2c(C(=O)CN3CCCCC3)c(C)[nH]c2c1 | -11.1%
24 | COc1ccc(-n2c(C)cc(C(=O)Cn3nc(C(=O)O)c4ccccc4c3=O)c2C)cc1 | -1.43%

Row | Structure (SMILES) | hERG current change (%, negative = inhibition) at 10uM
25 | Cc1ccc(SCCNC(=S)Nc2cc(C)ccc2C)cc1 | 4.34%
26 | Nc1c(C(=O)NCc2ccco2)c2nc3ccccc3nc2n1CCN1CCOCC1 | -4.63%
27 | O=[N+]([O-])c1ccc(CSc2nc3ccccc3[nH]2)cc1 | -54.2%
28 | CC(C)CNC(=S)NC1CC2CCCC(C1)N2Cc1cccs1 (centres unmarked) | -34.8%
29 | O=c1c2cc(F)ccc2[nH]c(=S)n1CCCN1CCOCC1 | -3.61%
30 | Cc1cccc(NC(=S)NC2CC3CCCC(C2)N3Cc2cccs2)c1C (centres unmarked) | -37.9%
31 | CCn1c(=O)c2c(nc3n2CCCN3CCc2ccc(OC)c(OC)c2)n(C)c1=O | -5.18%
32 | Cc1c(N(C)C)nc2ccccc2c1N.O=C(O)C(=O)O | -46.5%
33 | CN1CCN(c2ccccc2NC(=O)COc2ccc(Br)cc2)CC1 | -58%
34 | O=C(CN1CCN(c2ccc([N+](=O)[O-])cc2)CC1)c1ccccc1 | -75%
35 | CC1CCN(C(=O)CN(c2ccc3c(c2)OCCO3)S(=O)(=O)c2ccccc2)CC1 | -26.6%
36 | CCN(Cc1ccccc1)C(=O)C1CCN(C/C(C)=C/c2ccccc2)CC1.O=C(O)C(=O)O | -70.4%
37 | Cc1cc(C)nc(/N=C(\N)Nc2ccc(OCc3ccccc3)cc2)n1 | -78.2%
38 | Cc1c(C#N)c(N)nc(Cl)c1C#N | 25.9%
39 | Cc1cccc(OCCCC(=O)NCc2ccco2)c1 | 2.27%
40 | CCN(CC)CC#CC(O)(c1ccccc1)c1ccccc1 | -42.5%
41 | COC(=O)CNC(=O)CNC(=O)c1nn(-c2ccc(OC)c(OC)c2)c(=O)c2ccccc12 | 18.1%
42 | CCOc1ccc(CN2CCN(C(=O)c3ccccc3)CC2)cc1 | -39.5%
43 | COc1cc(C)cc(CN2CC=C(c3ccccc3)CC2)c1O | -51.4%
44 | NC(N)=NC(=O)c1nc(Cl)c(N2CCCCCC2)nc1N | -58.6%
45 | O=C(NC1CCCc2c1cnn2-c1cc(F)cc(F)c1)c1ccncc1 (centres unmarked) | -64.1%
46 | CCN1C(=O)/C(=C\C=C2/C=CC=CN2CC)SC1=S | -5.68%
47 | O=C(COC(=O)c1cccc(OC(F)F)c1)NC(=O)NC1CCCCC1 | 11.1%
48 | CCOC(=O)c1ccc(NC2c3ccccc3C(=O)N2c2cccnc2)cc1 (centres unmarked) | -57%

Row | Structure (SMILES) | hERG current change (%, negative = inhibition) at 10uM
49 | CN(Cc1ccccc1O)CC1CCCN(CCc2ccc(Cl)cc2)C1 (centres unmarked) | -76.1%
50 | Cc1nnc(SCC(=O)Nc2ncc(Cl)cc2Cl)n1Cc1ccccc1 | -15.6%
51 | COCCn1nnnc1C(C(C)C)N1CCN(C(=O)c2ccco2)CC1.Cl (centres unmarked) | -1.29%
52 | CC(C)NC(=O)COC(=O)CNC(=O)c1cc(Cl)cc([N+](=O)[O-])c1 | -0.0659%
53 | CC(=O)c1ccc2c(c1)OCCOCCOCCO2 | 8.76%
54 | C=CCN1C(=O)/C(=C\c2cccc(OC(=O)c3ccco3)c2)SC1=S | 2.37%
55 | CCOC(=O)N1CCN(CC(O)COc2cc(C)cc(C)c2)CC1.Cl (centres unmarked) | -12.7%
56 | O=C(CCC(=O)n1ncc2ccccc21)NCc1ccc(F)cc1 | -18.1%
57 | COc1cc(CC(C#N)(CO)c2nc3ccccc3[nH]2)ccc1OC(F)F (centres unmarked) | -18.9%
58 | CCc1ccc(OCC(=O)NNC(=O)c2nn(CC)c(=O)c3ccccc23)cc1 | -57.9%
59 | Cl.Fc1ccc2c(c1)nnn2C1CCN(Cc2nnnn2C2CCCCC2)CC1 | -38.1%
60 | Cn1c(CN2CCN(C(=O)COc3ccccc3)CC2)nc2cc([N+](=O)[O-])ccc21 | -55.2%
61 | O=C(O)c1ccc(NC(=O)c2cccc(C(=O)Nc3ccc(C(=O)O)cc3)c2)cc1 | 7.31%
62 | COCCn1c(=N)c(S(=O)(=O)c2ccc(Br)cc2)cc2c(=O)n3ccccc3nc21 | -44.3%
63 | CC(=O)C(Sc1nc(N(C)C)nc(N(C)C)n1)C(=O)Nc1ccccc1 (centres unmarked) | -3.04%
64 | Cc1c(C)n(C)c2ccc(C(=O)NCCCN3CCN(c4ccc(F)cc4)CC3)cc12 | -66.6%
65 | COC(=O)c1ccncc1C(=O)Nc1ccc(Oc2ncc(C(F)(F)F)cc2Cl)cc1 | -5.09%
66 | O=C(c1ccc(OC2CCN(CCc3ccccc3)CC2)cc1)N1CCCC1 | -30%
67 | CCCCCCCn1c2c(c(=N)c3ccccc31)CCC2.I | -81.4%
68 | Cc1nc([N+](=O)[O-])c(N2CCN(Cc3ccccc3)CC2)n1Cc1ccccc1 | -64.3%
69 | Cc1ccccc1C1=NC(C(F)(F)F)(C(F)(F)F)c2c(n(-c3ccc(F)cc3)c(=O)[nH]c2=O)N1 | 12.5%
70 | COc1ccc(C(=O)/C=C/Nc2ccc([N+](=O)[O-])cc2C)c(OC)c1 | 3.07%
71 | O=C(O)CNC(=O)c1nc(-c2ccccc2)n(-c2ccccc2)n1 | 22.9%
72 | CCCOc1ccc(/C(O)=C2/C(=O)C(=O)N(CCCOC)C2c2cccnc2)cc1 (centres unmarked) | -5.91%

Row | Structure (SMILES) | hERG current change (%, negative = inhibition) at 10uM
73 | c1cc2c3c(cccc3c1)C(N1CCOCC1)=N2 | -31%
74 | COc1cccc(N2CC(NC(=O)c3cccc4ccccc34)CC2=O)c1 (centres unmarked) | -6.44%
75 | CC1(C)C(=O)Nc2ccccc2N1C(=O)COC(=O)CSc1ccc(Cl)cc1 | 18.3%
76 | O=C(CSc1nc2ccccc2n1CC(=O)N1CCCC1)Nc1ccc2c(c1)OCO2 | -37.7%
77 | CCn1nc(C(=O)NNC(=O)COc2ccccc2C)c2ccccc2c1=O | -16%
78 | Cc1c(NC(=O)/C(C#N)=C/c2ccc(-c3ccc(Cl)cc3)o2)c(=O)n(-c2ccccc2)n1C | -41.5%
79 | S=C(NCc1ccco1)Nc1ccc(Cl)cc1Cl | 8.1%
80 | CCOC(=O)CSc1nnc(-c2cc(OC)c(OC)c(OC)c2)o1 | 12.1%
81 | COc1ccc(OC)c(NC(=S)NCCC(c2ccccc2)c2ccccc2)c1 | 1.73%
82 | N#Cc1cn(CC(=O)N2CCCC2)c2ccccc12 | 8.6%
83 | COc1ccc(-c2nnc(NC(=O)c3ccc(S(=O)(=O)N4CCCc5ccccc54)cc3)o2)cc1 | 0.175%
84 | COc1ccc(CC(=O)Nc2cccc(-c3ccc4nnc(C)n4n3)c2)cc1OC | -0.118%
85 | Cc1cc(OCC(=O)N2CCN(c3ccc(F)cc3)CC2)c2c(C)cc(=O)oc2c1 | 10.7%
86 | COCCCNC(=O)CNC(=O)c1nn(-c2ccc(OC)c(Cl)c2)c(=O)c2ccccc12 | 8.9%
87 | CCN(CC)C(=O)Nc1ccc(C(=O)OC)cc1 | -1.77%
88 | CCOC(=O)N1CCC(n2c(SCC(=O)NCCC3=CCCCC3)nc3ccccc3c2=O)CC1 | -59.3%
89 | Cc1cccc(-c2nsc(SCC(=O)NCc3ccco3)n2)c1 | 15%
90 | CCOc1ccccc1-n1c(CN2CCN(C(=O)c3ccco3)CC2)nc2ccccc2c1=O | -26.2%
91 | COc1ccc(N2CCN(c3nc4ccccn4c(=O)c3/C=C(\C#N)S(=O)(=O)c3ccccc3)CC2)cc1 | -2.49%
92 | CCC(C)NCCCCOc1cc(C)cc(C(C)C)c1 (centres unmarked) | -54.9%
93 | CN(CC(=O)Nc1cccc(F)c1)C(=O)/C=C/c1cn(Cc2ccccc2)nc1-c1cccnc1 | -48.8%
94 | Cc1cccc(N2CCN(CC(O)COc3ccccc3Cl)CC2)c1 (centres unmarked) | -56%
95 | CC(=O)c1cc(CN2CCC(n3nccc3NC(=O)c3ccccc3)CC2)cs1 | -10.9%
